{"source": "PubChem BioAssay AID743363", "about": "(Broad Institute, 2014)", "note": "Calls of active or inactive are those of the source. The rule behind the calls is not given here."}
{"experiment": "interference with FL-DTB/streptavidin displacement signal, dose response, counter-screen, biochemical, dry powder samples (AID 743363)", "settings": "FL-DTB/streptavidin fluorescence displacement counter-screen, BioD coupled; series mostly up to 10 µM"}
{"smiles": "CC(C)NC(=O)N1CC[C@@H]2[C@@H](CO)N(C)c3ccc(-c4cccc(F)c4)cc3[C@@H]21", "outcome": "inactive"}
{"smiles": "CNS(=O)(=O)c1ccc(N2CCN(C(=O)c3ccc4c(c3)OCO4)CC2)cc1", "outcome": "inactive"}
{"smiles": "CC(=O)c1ccc(N2CCN(C(=O)c3cc4c(cn3)OCO4)CC2)cc1", "outcome": "inactive"}
{"smiles": "COc1cc2c(cc1C(=O)N1CCN(c3ccc(C(C)=O)cc3)CC1)OCO2", "outcome": "inactive"}
{"smiles": "CN1c2ccc(-c3ccc(F)cc3)cc2[C@H]2[C@H](CCN2C(=O)Nc2cc(F)ccc2F)[C@H]1CO", "outcome": "inactive"}
{"smiles": "COC(=O)CCCCCCC(=O)N1CC[C@@H]2[C@@H](CO)N(C)c3ccc(-c4cccc(F)c4)cc3[C@@H]21", "outcome": "inactive"}
{"smiles": "COc1ccc(NC(=O)N2CC[C@@H]3[C@@H](CO)N(C)c4ccc(-c5ccc(F)cc5)cc4[C@@H]32)cc1", "outcome": "inactive"}
{"smiles": "CN1c2ccc(-c3cccc(F)c3)cc2[C@H]2[C@H](CCN2C(=O)Cc2cccnc2)[C@H]1CO", "outcome": "inactive"}
{"smiles": "COc1cc(C(=O)N2CCN(c3ccc(C(C)=O)cc3)CC2)cc2c1OCO2", "outcome": "inactive"}
{"smiles": "CN1c2ccc(-c3ccc(F)cc3)cc2[C@H]2[C@H](CCN2C(=O)Nc2ccc(F)cc2)[C@H]1CO", "outcome": "inactive"}
{"smiles": "CN1c2ccc(-c3cccc(F)c3)cc2[C@H]2[C@H](CCN2C(=O)Cc2ccccc2)[C@H]1CO", "outcome": "inactive"}
{"smiles": "CC(=O)c1ccc(N2CC3CC2CN3C(=O)c2ccc3c(c2)OCO3)cc1", "note": "(stereo not given)", "outcome": "inactive"}
{"smiles": "CC(=O)c1ccc(N2CCN(C(=O)c3ccc4c(c3)OCO4)[C@H](C)C2)cc1", "outcome": "inactive"}
{"smiles": "CC(=O)c1ccc(NCCNC(=O)c2ccc3c(c2)OCO3)cc1", "outcome": "inactive"}
{"smiles": "CC(=O)c1ccc(N2CCN(C(=O)Nc3ccc4c(c3)OCO4)CC2)cc1", "outcome": "inactive"}
{"smiles": "COc1ccccc1NC(=O)N1CC[C@@H]2[C@@H](CO)N(C)c3ccc(-c4cccc(F)c4)cc3[C@@H]21", "outcome": "inactive"}
{"smiles": "CN(C)S(=O)(=O)c1ccc(N2CCN(C(=O)c3ccc4c(c3)OCO4)CC2)cc1", "outcome": "inactive"}
{"smiles": "CC(=O)c1ccc(N2CCN(C(=O)c3cc4c(cc3Cl)OCO4)CC2)cc1", "outcome": "inactive"}
{"smiles": "COCC(=O)N1CC[C@@H]2[C@@H](CO)N(C)c3ccc(-c4cccc(F)c4)cc3[C@@H]21", "outcome": "inactive"}
{"smiles": "O=C(c1ccc2c(c1)OCO2)N1CCN(c2ccc(C(F)(F)F)cc2)CC1", "outcome": "inactive"}
{"smiles": "CS(=O)(=O)c1ccc(N2CCN(C(=O)c3ccc4c(c3)OCO4)CC2)cc1", "outcome": "inactive"}
{"smiles": "CN(C)C(=O)c1ccc(N2CCN(C(=O)c3ccc4c(c3)OCO4)CC2)cc1", "outcome": "inactive"}
{"smiles": "CC(=O)c1ccc(N2CCN(C(=O)c3ccc4c(c3)OC(C)(C)O4)CC2)cc1", "outcome": "inactive"}
{"smiles": "CC(=O)c1ccc(N2CCCN(C(=O)c3ccc4c(c3)OCO4)CC2)cc1", "outcome": "inactive"}
{"smiles": "CN1c2ccc(-c3cccc(F)c3)cc2[C@H]2[C@H](CCN2C(=O)Nc2ccccc2F)[C@H]1CO", "outcome": "inactive"}
{"smiles": "N#Cc1ccc(N2CCN(C(=O)c3ccc4c(c3)OCO4)CC2)cc1", "outcome": "inactive"}
{"smiles": "CC(=O)c1ccc(N2CC3(CN(C(=O)c4ccc5c(c4)OCO5)C3)C2)cc1", "outcome": "inactive"}
{"smiles": "COc1ccccc1NC(=O)N1CC[C@@H]2[C@@H](CO)N(C)c3ccc(-c4ccc(F)cc4)cc3[C@@H]21", "outcome": "inactive"}
{"smiles": "CN1c2ccc(-c3cccc(F)c3)cc2[C@H]2[C@H](CCN2C(=O)CCCCCCN)[C@H]1CO", "outcome": "inactive"}
{"smiles": "CC(=O)c1ccc(N2CCN(C(=O)c3ccc4ocnc4c3)CC2)cc1", "outcome": "inactive"}
